# Results: paper PMC9911399, “Two distinct binding modes provide the RNA-binding protein RbFox with extraordinary sequence specificity”
# Positions count from the first letter of the chain named. In all, about 16,000 sequences were measured (“ka relative to ugcaugu”: median about 0.096, highest 2% from about 0.35 on). Only a selection was taken, and the highest values are over-represented in it overall.
# B1: ACUUAUG (DNA:RNA)
# RNA: GGGAGACCGGAAUUCAGAUUGUCCACUUAUGUUAAAUCCCGUCGUAGCCACCA
# DNA 1: CAATCTGAATTCCGGTCTCCC
# DNA 2: TGGTGGCTACGACGGGATT
# B2: UCCAUGA (DNA:RNA)
# RNA: B1 RNA with A25U, U27C, U28A, A29U, U30G, G31A
# DNA 1: CAATCTGAATTCCGGTCTCCC
# DNA 2: TGGTGGCTACGACGGGATT
# B3: GGAGUCA (DNA:RNA)
# RNA: GGGAGACCGGAAUUCAGAUUGUCCGGAGUCAUUAAAUCCCGUCGUAGCCACCA
# DNA 1: CAATCTGAATTCCGGTCTCCC
# DNA 2: TGGTGGCTACGACGGGATT
# B4: CCAACAG (DNA:RNA)
# RNA: B1 RNA with A25C, U27A, U28A, A29C, U30A
# DNA 1: CAATCTGAATTCCGGTCTCCC
# DNA 2: TGGTGGCTACGACGGGATT
# B5: ACGGAGA (DNA:RNA)
# RNA: B1 RNA with U27G, U28G, U30G, G31A
# DNA 1: CAATCTGAATTCCGGTCTCCC
# DNA 2: TGGTGGCTACGACGGGATT
# B6: GAUCACA (DNA:RNA)
# RNA: B3 RNA with G26A, A27U, G28C, U29A
# DNA 1: CAATCTGAATTCCGGTCTCCC
# DNA 2: TGGTGGCTACGACGGGATT
# B7: GAUCCGG (DNA:RNA)
# RNA: B1 RNA with A25G, C26A, U28C, A29C, U30G
# DNA 1: CAATCTGAATTCCGGTCTCCC
# DNA 2: TGGTGGCTACGACGGGATT
# B8: CUUCGGA (DNA:RNA)
# RNA: B1 RNA with A25C, C26U, U28C, A29G, U30G, G31A
# DNA 1: CAATCTGAATTCCGGTCTCCC
# DNA 2: TGGTGGCTACGACGGGATT
# B9: AUGUGUG (DNA:RNA)
# RNA: B1 RNA with C26U, U27G, A29G
# DNA 1: CAATCTGAATTCCGGTCTCCC
# DNA 2: TGGTGGCTACGACGGGATT
# B10: AUGUGUU (DNA:RNA)
# RNA: B1 RNA with C26U, U27G, A29G, G31U
# DNA 1: CAATCTGAATTCCGGTCTCCC
# DNA 2: TGGTGGCTACGACGGGATT
# B11: AUGUGCC (DNA:RNA)
# RNA: B1 RNA with C26U, U27G, A29G, U30C, G31C
# DNA 1: CAATCTGAATTCCGGTCTCCC
# DNA 2: TGGTGGCTACGACGGGATT
# B12: AUGUGCG (DNA:RNA)
# RNA: B1 RNA with C26U, U27G, A29G, U30C
# DNA 1: CAATCTGAATTCCGGTCTCCC
# DNA 2: TGGTGGCTACGACGGGATT
# B13: AUGUGUC (DNA:RNA)
# RNA: B1 RNA with C26U, U27G, A29G, G31C
# DNA 1: CAATCTGAATTCCGGTCTCCC
# DNA 2: TGGTGGCTACGACGGGATT
# B14: AUGUCCC (DNA:RNA)
# RNA: B1 RNA with C26U, U27G, A29C, U30C, G31C
# DNA 1: CAATCTGAATTCCGGTCTCCC
# DNA 2: TGGTGGCTACGACGGGATT
# Molecular target: T1, RBFOX1 RRM RbFoxmut (Fox-RRM*) (Homo sapiens, UniProt Q9NWB1 109-208, R118D;E147R;N151S;E152T)
# T1 sequence: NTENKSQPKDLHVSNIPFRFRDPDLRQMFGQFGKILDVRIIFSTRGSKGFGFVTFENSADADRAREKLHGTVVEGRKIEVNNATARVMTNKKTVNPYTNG
# Test: EMSA; HiTS-Eq, 1 nM pool, 10 min; buffer printed only for the single-RNA assays: 10 mM Tris pH 7.5, 150 mM NaCl, 3.4 mM EDTA, 0.001% NP-40, 30 C
# Conditions: tags: His6 N-terminal (pET28a); label: 5' 32P
# In short: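 Purified wild-type or mutant RbFox RRM at increasing concentrations was equilibrated with 1 nM of 5′-radiolabelled RNA carrying 7 randomized nucleotides for 10 min in 50 µL. Unbound RNA was separated by 8% native PAGE and sequenced. Relative association constants came from read-count changes of each RNA species compared with the control reaction, normalised to the cognate motif.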
row,Binder,binding signal
1,B1,0.125 KA relative to UGCAUGU
2,B2,0.11 KA relative to UGCAUGU
3,B3,0.0995 KA relative to UGCAUGU
4,B4,0.108 KA relative to UGCAUGU
5,B5,0.0992 KA relative to UGCAUGU
6,B6,0.0738 KA relative to UGCAUGU
7,B7,0.06 KA relative to UGCAUGU
8,B8,0.0749 KA relative to UGCAUGU
9,B9,0.443 KA relative to UGCAUGU
10,B10,0.174 KA relative to UGCAUGU
11,B11,0.372 KA relative to UGCAUGU
12,B12,0.231 KA relative to UGCAUGU
13,B13,0.289 KA relative to UGCAUGU
14,B14,0.0715 KA relative to UGCAUGU
